Anthrax LF prot: Bacillus anthracis LF protease inhibitors, primary screen, biochemical, multiplex microsphere, MLPCN library; multiplex microsphere protease cleavage assay; inhibition, % at 10 µM; 360,000 compounds, 0.12% hits; AID 588501, 2011; note: plate controls were buffer without enzyme for full effect and enzyme alone for no effect
BoNT F protease: BoNT/F light chain protease inhibitors, primary screen, biochemical, flow cytometry, MLPCN library; Botulinum neurotoxin type F light chain protease (Clostridium botulinum); Multiplex microsphere protease cleavage assay; inhibition, % at 10 µM; 360,000 compounds, 0.22% hits; AID 588497, 2011; in the data active = inhibition above about 35%, passing the limit was not always enough; inconclusive = no clear call, values can overlap the other calls; note: plate controls were buffer without enzyme for full effect and enzyme alone for no effect
BoNT-A LC inh2: BoNT/A light chain protease inhibitors, primary screen, biochemical, flow cytometry, MLPCN library; Botulinum neurotoxin type A light chain protease (Clostridium botulinum A str. ATCC 3502); multiplex microsphere protease substrate cleavage; inhibition, % at 10 µM; 360,000 compounds, 0.17% hits; AID 588499, 2011; note: plate controls were buffer without enzyme for full effect and enzyme alone for no effect
Bead autofluor: counter-screen for toxin protease inhibitors: compound fluorescence. compound autofluorescence counterscreen, microsphere flow cytometry; active compounds read high. fluorescence intensity (no concentration beside the values). 360,000 compounds, 3.1% hits. AID 624483; in the data active = fluorescence intensity above about 16000; inconclusive = no clear call, values can overlap the other calls
Numbers without * were called inactive; ? = inconclusive. Only some compounds are listed: those with a hit (about 3.5% of all), similar ones and a draw of the others. Cut-off read from the data, not from the text of the source, unless noted: active = inhibition above about 30%; inconclusive = no clear call, values can overlap the other calls; inactive = below that.

SMILES | Anthrax LF prot | BoNT F protease | BoNT-A LC inh2 | Bead autofluor
CCN(CC)CCN1CCN(c2cncc(-c3ccc4ccccc4c3)n2)CC1 | -13 | -10 | 1 | 4095
Nc1c(C(=O)N2CCOCC2)sc2nc3c(cc12)CCCC3 | 2 | 9 | 2 | 5257
Cc1c(NC(=O)c2cc(-n3cnnc3)ccc2Cl)cccc1-c1nc2ccccc2o1 | -6 | -19 | 0 | 2147
CCSc1nnc(NC(=O)c2cccs2)s1 | 2 | 0 | 1 | 22159*
COc1ccc(OC)c(S(=O)(=O)Nc2ccc3c(c2)OCCO3)c1 | -2 | -8 | 0 | 3383
CCCc1nnc(NC(=O)Cn2c(=O)oc3ccccc32)s1 | 3 | -6 | 2 | 3642
CC1=Nn2c(nnc2-c2ccco2)SC1 | 0 | 3 | 2 | 22078*
Cc1cc(C)nc(Nc2nc(C(N)CCc3ccccc3)cs2)n1 (centres undefined) | -4 | -8 | 0 | 3616
CCOc1ccc(C(=O)NC2CCN(S(=O)(=O)c3ccccc3)CC2)cc1 | 0 | 38* | 1 | 2800
COc1cccc(-c2cc(C(=O)Nc3ccccc3SC)no2)c1 | 1 | -1 | ? | 16463*
Cc1ccc(CNc2nc3cc(-c4ccccc4)sc3c(=O)n2C)c(C)c1 | -9 | 2 | 0 | 3536
Cc1ccc(NC(=O)CSc2nc3ccccc3c3nc4ccccc4n23)cc1 | 0 | 1 | 0 | 19179*
O=C(Cc1ccccc1)NCC(=O)N1CCCCCC1 | 2 | 3 | 2 | 22214*
COc1cc(OC)c(NC(=O)c2cc3ccccc3cc2O)cc1Cl | 4 | -2 | 0 | 2789
CCN1/C(=C/c2ccc3cc(C)ccc3[n+]2CC)Sc2ccc3sccc3c21 | -71 | -101 | 49* | 3616
CC(NC(=O)CCC(=O)NC(C)c1ccccc1)c1ccccc1 (centres undefined) | 4 | -12 | -1 | 3204
CCOC(=O)N1CCN(S(=O)(=O)c2ccc(C)cc2)C1c1ccc(OC)cc1 (centres undefined) | 0 | 3 | 1 | 3917
CCCCCCCCN1C(=O)[C@H](CC(=O)N2CCOCC2)C[C@@]2(C(=O)OC)CCCCC=C12 | 2 | -1 | 0 | 6243
COc1ccc(-c2nnn(CC(=O)NCCc3c[nH]c4ccccc34)n2)cc1OC | -2 | -4 | -2 | 21211*
CCn1c(=O)c2cc(C(=O)N(C)CC(OC)OC)sc2c2ccccc21 | 38* | 3 | -3 | 2981
COc1ccc(C(N)=O)cc1N | -3 | 5 | 4 | 20559*
CCCS(=O)(=O)NC(=O)C1(C)CCN(C(=O)c2cc(-c3cccs3)oc2C)C1 (centres undefined) | -6 | -2 | 0 | 2882
CCOc1ccc(-n2c(C)nc3cc(C(=O)NCCN4CCOCC4)ccc32)cc1 | 1 | 4 | 0 | 7593
CC1(C)Cc2nc3oc4c(=O)n(CC(=O)Nc5ccccc5)cnc4c3cc2CO1 | 1 | -4 | 0 | 2473
CCOC(=O)C1=C(C)N=C2SC(C(=O)OC)=CC(=O)N2C1c1ccc(F)cc1 (centres undefined) | -1 | -16 | 0 | 8359
SMILES | Anthrax LF prot | BoNT F protease | BoNT-A LC inh2 | Bead autofluor
COc1ccc(CCC(=O)Nc2ccc(Br)cn2)cc1 | -1 | -4 | ? | 24589*
CCn1cc([N+](=O)[O-])c(C(=O)Nc2ccn(Cc3ccccc3F)n2)n1 | -1 | -1 | -1 | 23949*
O=C(CSc1nnc(CNc2ccc(Cl)cc2)o1)Nc1nc2ccccc2s1 | -2 | -7 | ? | 25121*
Cc1cccc(CC(=O)NCCn2c(C)cc3ccccc32)c1 | -20 | -58 | 89* | 1493
C=CCn1c(SCC(=O)Nc2cc(C)ccc2OC)nnc1-c1ccco1 | -4 | -3 | 0 | 3117
CCOC(=O)C1=CN(Cc2ccco2)S(=O)(=O)NC1CC (centres undefined) | -3 | -5 | 0 | 3452
COc1cccc(NC(=O)C2(C)CCN2C(=O)C2CCCCC2)c1 (centres undefined) | -5 | 13 | 0 | 3382
CCN=C1SC(CC(=O)NC2CCCCC2)C(=O)N1CC (centres undefined) | 0 | -3 | ? | 20571*
NS(=O)(=O)c1ccc(-c2ccc(/C=N/NC(=O)c3ccc([N+](=O)[O-])cc3)o2)cc1 | 2 | 6 | 1 | 3994
COc1ccccc1CCC(=O)NNC(=O)Cn1nc(C)cc1C | -5 | 1 | 0 | 2934
CC(C)C[C@@H]1CN(CCCC[C@H]2CNC(=O)C(=O)N2CCC2CCCCC2)C(=O)C(=O)N1CCc1ccc(O)cc1 | -8 | 12 | -1 | 5626
